Laboratory results as given in PubChem BioAssay AID1053175 (ICCB-Longwood Screening Facility, Harvard Medical School, 2014).
“And” between values parts separate entries of the source, which are not always exact repeats. Equal values may be shown once. About 700 (0.21%) of roughly 330,000 compounds were called active.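 How the source made its calls: active means OD600 absorbance below the run mean of sample wells minus 3.6 SD, in any replicate (cut at about 0.56 in these data); inactive means the rest.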 What follows is part of a selection rich in actives, with near analogues and random picks from the rest.

experiment: antibacterial activity against Escherichia coli – OD600, primary screen (AID 1053175); conditions: Escherichia coli growth, OD600, 23 h; hits give low values

OD600 absorbance, inactive:
Fc1ccc(N2CCN(Cc3cnc(Oc4ccc(Br)cc4)s3)CC2)cc1 0.726
Cc1csc(NC(=S)Nc2cccc(Cl)c2)n1 0.618
COC(=O)Oc1ccc(C=NNC(=O)CN(c2ccccc2Br)S(C)(=O)=O)cc1OC 0.67
COc1ccc(C(=O)NN=C(c2ccccc2)c2ccccn2)cc1 0.68
CC(C)(C)NC(=O)CCN(N=Cc1ccccc1F)C1=NS(=O)(=O)c2ccccc21 0.627
NC(CCCN1CCCCC1)=NO 0.705
O=C(COC(=O)c1ccc(F)cc1)NCC1COc2ccccc2O1 (stereo not drawn) 0.688
O=C(NN=Cc1ccco1)c1cccs1 0.606
COc1cc(C=NNC(=O)c2ccc3nc[nH]c3c2)ccc1O 0.686
Cc1c(C=O)c2ccccc2n1CC(=O)O 0.701
CC(Oc1ccccc1)C(=O)NN=Cc1ccccn1 (stereo not drawn) 0.654
O=C(NNC(=O)C1CCCC1)c1ccc(F)cc1 0.706
O=C(CNC(c1ccccc1)c1ccccc1)Nc1ccc(F)cc1 0.694
CC(=O)Oc1ccc(C(C)=NN2CCN(Cc3ccc(Cl)cc3)CC2)cc1 0.707
CCc1c(Nc2ccccc2C)nc(N)[nH]c1=O 0.675
Cc1nn(-c2ccccc2)c(C)c1C=Nn1c(-c2ccccc2Br)n[nH]c1=S 0.624
CCOC1OC(C(=O)NCc2nc3ccccc3[nH]2)=CC(c2cn(C(C)=O)c3ccccc23)C1CCCO (stereo not drawn) 0.677 and 0.601
CC(NC(=O)C(=O)NN=Cc1ccc(Cl)cc1)c1ccccc1 (stereo not drawn) 0.673
COc1cc(C=NNC(=O)c2ccc3c(c2)OCCO3)cc(Br)c1O 0.712
O=C(NCc1ccccc1)C1=CC(c2ccccc2)CC(OCCCCO)O1 (stereo not drawn) 0.622
CCN1C(Nc2ccccc2)=NCC1CC(C)C (stereo not drawn) 0.698
C[C@]12C(=O)N(c3cccc(F)c3)C(=O)N1C1c3ccccc3OCC1C2c1ccccc1 (stereo partly drawn) 0.707 and 0.703
CCSc1nsc(NC(=O)Nc2cccc(C(C)=O)c2)n1 0.575
CC(=NNC(=O)C1CC1)c1ccc(NC(=O)c2ccc(Br)o2)cc1 0.697
O=C(C=Cc1cccs1)N1CCC2(CC1)Oc1ccc(F)cc1C(=O)C21CC(c2ccccc2)=NO1 (stereo not drawn) 0.718
O=[N+]([O-])c1ccc(C=NN2CCN(c3ccc(Cl)cc3)CC2)cc1 0.805
Cc1cccc(C(=O)OCC(=O)NC(C)C2CC3CCC2C3)c1O (stereo not drawn) 0.676
COc1ccc(C)cc1NC(=O)CCC(=O)Nc1nnc(C(F)(F)F)s1 0.73
c1ccc(N=C2N=C(Nc3ccccn3)c3ccccc32)nc1 0.705
CC(C)=CCC[C@](C)(OC1OC(COC2OCC(O)C(O)C2O)C(O)C(O)C1O)C1CC[C@]2(C)C1C(O)CC1[C@@]3(C)CCC(OC4OC(CO)C(O)C(O)C4O)C(C)(C)C3CC[C@]12C (stereo partly drawn) 0.621
CCN=c1scc(C)n1N=Cc1ccsc1 0.697
CC1(C)CC2CC(C)(CN2C=Nc2sc3c(c2C#N)CC(C)(C)NC3(C)C)C1 (stereo not drawn) 0.649
CCCOc1ccc(CNC(=S)NN=Cc2ccc([N+](=O)[O-])cc2)cc1 0.66
COC(=O)C1=C(C)N(Cc2ccco2)C(=O)NC1c1cccc(C(F)(F)F)c1 (stereo not drawn) 0.7
O=C(CN1CCN(c2ccc(F)cc2)CC1)Nc1ccccc1 0.673
COC(=O)NN=Cc1c[nH]c2ccccc12 0.738
CC(C)(C)OC(=O)C1=C(CO)CS[C@@H]2[C@H](NC(=O)Cc3ccccc3)C(=O)N12 0.72
Cc1cccc(NC(=S)NC23CN4CN(CN(C4)C2)C3)c1 0.691
O=C(CCCN1C(=O)CCC1=O)Nc1ccc(Cl)c(C(F)(F)F)c1 0.702
Clc1cccc(Cl)c1C=NNc1nccs1 0.705
COc1ccc(C(=O)NN=Cc2ccc(OC)c(CN3CCCc4ccccc43)c2)cc1 0.733
Cc1cc(C)cc(C(=O)NC2C(=O)N3C(C(=O)O)=C(CSc4nnc(C)s4)CSC23)c1 (stereo not drawn) 0.684
O=C(CCNc1n[nH]c(=O)[nH]c1=O)NN=Cc1ccc(Cl)cc1 0.691
O=C(O)c1csc(NN=Cc2ccc(Br)cc2)n1 0.677
CCCC(CNC(CNC)C(C)O)NCCc1ccc(OC)cc1 (stereo not drawn) 0.679
COc1cccc(C=NNc2nc3ccccc3n3cnnc23)c1 0.749
CC(=NNc1nnc(C)c(=O)[nH]1)C(=O)O 0.72
CCN=c1scc(C)n1N=Cc1cc(Br)c(O)c(OC)c1 0.689
CC(C=NNC(=O)c1ccc2c(c1)OCO2)c1ccccc1 (stereo not drawn) 0.695
CC(=NNC(=O)c1ccccc1[N+](=O)[O-])c1c(O)cc(C)oc1=O 0.635

OD600 absorbance, active:
Cc1cccc(NC(=S)Nc2ccc(Cl)c(Cl)c2)c1 0.495
O=C(CC(O)(C(F)(F)F)C(F)(F)F)Nc1ccc(Cl)c(Cl)c1 0.329
Cc1nnc(SCC2=C(C(=O)O)N3C(=O)C(NC(=O)Cn4nc(C)c(Cl)c4C)C3SC2)s1 (stereo not drawn) 0.488
CSc1nsc(NC(=O)Nc2ccccc2)n1 0.445
CCC(C)N1CCC2(CC1)N=c1c(c3c4c5c(C)c(O)c3c(O)c1=NC(=O)C(C)=CC=CC(C)C(O)C(C)C(O)C(C)C(OC(C)=O)C(C)C(OC)C=CO[C@@](C)(O5)C4=O)N2 (stereo partly drawn) 0.076
CC(=O)c1c(C)n([O-])c2ccccc2[n+]1=O 0.186
Oc1c(CN2CCN(c3ccc(F)cc3)CC2)cc(Cl)c2cccnc12 0.332
Cc1c(Cl)cccc1NC(=S)N(Cc1ccccc1)Cc1cccnc1 0.58
